Measurements as given in PubChem BioAssay (NCATS).
Values joined by “and” are separate entries in the source; they are usually repeats but may differ in a detail not shown here. Identical values can stand only once. Records with an inconclusive call do not appear. Active and inactive are the calls of the source. Unless noted, the call rests on the fitted dose curve; in most records, active means well fitted curve in the direction sought with a large enough effect; inconclusive means small, poorly fitted or top-dose-only effect, or another doubt; inactive means no such curve, though single readings can be large; an effect the other way counts as inactive or inconclusive.

Columns and labels:
[1] = Identifying Small Molecule Inhibitors of Pancreatic Cancer Stem Cells (SN12C, Adherent) (AID 1259358);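 further: cell survival measured after 48 h of compound exposure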; further: potency means the concentration at half of the fitted maximal effect
Summary of the method: (§1)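 Spheroids grown 14 days in stem cell media on hydrogel-coated nonadherent plates; 2D lines seeded directly. Compounds added after 4 h attachment, 48 h at 37C, 5% CO2; CellTiter-Glo luminescence normalized to DMSO (no inhibition) and no-cell wells (full inhibition).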

[2] = Identifying Small Molecule Inhibitors of Pancreatic Cancer Stem Cells (SN12C, Spheroid) (AID 1259360); conditions: Potency: SN12C spheroid viability; further: potency means the concentration at half of the fitted maximal effect
Summary of the method: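 Luminescent ATP readout (CellTiter-Glo) quantifies surviving cells after a 48 h drug incubation. Normalization uses DMSO wells as no inhibition and media-only wells as full inhibition; bortezomib served as positive control.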

[3] = Identifying Small Molecule Inhibitors of Pancreatic Cancer Stem Cells (A278, Adherent) (AID 1259361); further: nearly all actives have a fitted effect of over 35% in size
Summary of the method: as §1

[4] = Identifying Small Molecule Inhibitors of Pancreatic Cancer Stem Cells (Panc1, Adherent) (AID 1259362); conditions: Potency: viability;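 further: compound exposure lasted 48 h before the viability read; plate controls were DMSO-treated cells for no effect and cell-free media wells for full effect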
Summary of the method: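 Endpoint: ATP-based luminescence, 48 h drug exposure. Bortezomib at 9.2 uM final as full-kill control; DMSO vehicle as negative control; activity normalized between vehicle and cell-free wells.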

[5] = Natriuretic polypeptide receptor (hNpr1) antagonism - Pilot counterscreen GloSensor control cell line (AID 1347045; calls by dose curve; further: series mostly up to about 38 µM; on the % scale 0 is the no-effect control and ±100 the full control effect)
Summary of the method: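 Cells were first seeded and incubated overnight at 37C, then loaded with 2% GloSensor substrate for 2 h. Compounds were added for 30 min at room temperature, followed by a baseline read, 50 uM SNP and a final read after 20 min.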

[6] = molecular target: Atrial natriuretic peptide receptor 2 (Homo sapiens) (UniProt P20594); experiment: Natriuretic polypeptide receptor (hNpr2) antagonism - Pilot subtype selectivity assay (AID 1347050; calls by dose curve; further: on the % scale 0 is the no-effect control and ±100 the full control effect)
Summary of the method: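 Luminescence from a genetically encoded cGMP luciferase biosensor in hNpr2-expressing HEK293 cells is read before and 20 min after adding 1 nM hNppC. Test compounds, in interplate 1:5 titrations, are added 30-50 min ahead of the agonist.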

[7] = molecular target: T1, Tyrosine-protein phosphatase non-receptor type substrate 1 (Homo sapiens) + Leukocyte surface antigen CD47 (Homo sapiens) (UniProt P78324+Q08722); experiment: CD47-SIRPalpha protein protein interaction - LANCE assay qHTS validation (AID 1347057; active means well fitted curve in the direction sought with a large enough effect in the signal ratio, with a control signal flat, not every such curve was filed as active; the % refers to the signal ratio; further: series mostly up to about 38 µM; 0% is about no effect)
Summary of the method: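 Inhibition of soluble CD47/SIRPalpha ectodomain association by titrated compounds, measured as 665/615 nm time-resolved FRET ratio after sequential 30 min room-temperature incubations.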

[8] = molecular target: T1, Tyrosine-protein phosphatase non-receptor type substrate 1 (Homo sapiens) + Leukocyte surface antigen CD47 (Homo sapiens); experiment: CD47-SIRPalpha protein protein interaction - HTRF assay qHTS validation (AID 1347058; active means well fitted curve in the direction sought with a large enough effect in the signal ratio, not every such curve was filed as active; the % refers to the signal ratio; further: series mostly up to about 38 µM; 0% is about no effect)
Summary of the method: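 Soluble extracellular domains (6His-CD47, Avi-tag-biotinylated SIRPalpha) in PBS pH 7.4 with 0.05% IGEPAL CA-630. Compounds were preincubated 30 min at RT with CD47 and anti-His-Eu, then SIRPalpha and SAV-XL665 were added. TR-FRET 665/615 ratio.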

[9] = molecular target: T1, Tyrosine-protein phosphatase non-receptor type substrate 1 (Homo sapiens) + Leukocyte surface antigen CD47 (Homo sapiens); experiment: CD47-SIRPalpha protein protein interaction - Alpha assay qHTS validation (AID 1347059);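 further: bead proximity luminescence from CD47 binding SIRPalpha after compound preincubation with SIRPalpha; on the % scale 0 is the no-effect control and ±100 the full control effect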
Summary of the method: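 SIRPalpha-biotin 25 nM + cpd, 30 min RT, dark; add CD47-His 12.5 nM, 30 min; add Ni-NTA/SAV beads 10 ug/mL, 30 min; AlphaScreen. Buffer PBS pH 7.4 + 0.05% IGEPAL CA-630. Non-biotinylated SIRPalpha as control inhibitor.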

[10] = qHTS of pediatric cancer cell lines to identify multiple opportunities for drug repurposing: Primary screen for TC32 cells (AID 1347089); further: nearly all actives have a fitted effect of over 60% in size; further: potency means the concentration at half of the fitted maximal effect
Summary of the method: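 Luminescent ATP read-out (CellTiter-Glo) of metabolically active TC32 cells after 48 h exposure. Concentration-response curves came from 11-point (MIPE, 0.78 nM–46 µM) or 8-point (NPC, 0.59 nM–46 µM) primary titrations; follow-up used 11 points.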

[11] = qHTS of pediatric cancer cell lines to identify multiple opportunities for drug repurposing: Primary screen for DAOY cells (AID 1347090); further: nearly all actives have a fitted effect of over 55% in size; further: potency means the concentration at half of the fitted maximal effect
Summary of the method: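 Viability measured as metabolically active cells via CellTiter-Glo luminescence following 48 hours of compound exposure, 11-point dilutions in confirmatory testing. 500-1,000 cells/well plated 5 hours before dosing; controls were DMSO and 2.3 µM bortezomib.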

[12] = qHTS Screen of the MIPE 4.0 Collection Against Ewings Sarcoma (TC32) (AID 1259256); further: nearly all actives have a fitted effect of over 45% in size; further: potency means the concentration at half of the fitted maximal effect
Summary of the method: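 Log-phase cells in RPMI with 5% FBS attached for 4 h, then received compounds as a titration for 48 h at 37C, 5% CO2. Viability was read by CellTiter-Glo luminescence and normalized to DMSO and no-cell wells.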

[13] = P-glycoprotein substrates identified in KB-8-5-11 adenocarcinoma cell line, qHTS therapeutic library screen (AID 1346987); further: nearly all actives have a fitted effect of over 65% in size
Summary of the method: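 Luminescence from CellTiter-Glo, read 5 min after addition, quantified survival of KB-8-5-11 (P-gp-overexpressing) cells exposed to compounds for 72 h. AC50 was derived from concentration-response curves.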

[14] = Identifying Small Molecule Inhibitors of Pancreatic Cancer Stem Cells (Panc1, Spheroid) (AID 1259359);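 further: potency means the concentration at half of the fitted maximal effect; compound exposure lasted 48 h before reading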
Summary of the method: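 Spheroids grown 14 days in stem cell media on nonadherent hydrogel before screening; cells attached 4 h, then compound exposure 48 h at 37C, 5% CO2. CellTiter-Glo luminescence normalized to DMSO (no inhibition) and no-cell wells (full inhibition).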

[15] = NS1 protein of Zika virus - qHTS assay to identify small molecule inhibitors in human HEK 293 cells (AID 1347053); further: nearly all actives have a fitted effect of over 55% in size; further: potency means the concentration at half of the fitted maximal effect
Summary of the method: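 TR-FRET signal from two anti-ZIKV NS1 antibodies quantified NS1 in HEK 293 cells 24 h after MR766 infection at MOI = 0.5; compounds were added 1 h before virus. Uninfected cells and infected cells defined the NS1 normalization range.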

[16] = qHTS assay to identify small molecule inhibitors of chordoma cells - UCH-2 (AID 1259356); further: series mostly up to about 46 µM; on the % scale 0 is the no-effect control and ±100 the full control effect
[17] = molecular target: Parathyroid hormone/parathyroid hormone-related peptide receptor (Homo sapiens) (UniProt Q03431); experiment: qHTS for PTHR1 Agonists: Optimization Screen against the NCGC LOPAC library (AID 1347079);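 further: GloSensor cAMP luminescence in HEK-293 GP2 cells expressing human PTHR1 with IBMX; 0% is about no effect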
Summary of the method: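 HEK-293 GP2 cells, PTHR1 + GloSensor cAMP; 3000 cells/well, o/n. Luciferin + IBMX 0.5mM each (stock), 1 hr 37C. Cpd titration, 1 hr 37C. Lum after 15 min RT. Ctrl M-PTH(1-15) top 10uM.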

[18] = P-glycoprotein substrates identified in KB-3-1 adenocarcinoma cell line, qHTS therapeutic library screen (AID 1346986); further: nearly all actives have a fitted effect of over 60% in size
Summary of the method: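 In 1536-well format, 500 cells/well received pinned compound titrations and were incubated 72 h, 5% CO2. Viability was read by CellTiter-Glo; cytotoxic if AC50 < 10 uM and efficacy >50%.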

Sequence of Atrial natriuretic peptide receptor 2 (Homo sapiens) (P20594 whole entry, looked up): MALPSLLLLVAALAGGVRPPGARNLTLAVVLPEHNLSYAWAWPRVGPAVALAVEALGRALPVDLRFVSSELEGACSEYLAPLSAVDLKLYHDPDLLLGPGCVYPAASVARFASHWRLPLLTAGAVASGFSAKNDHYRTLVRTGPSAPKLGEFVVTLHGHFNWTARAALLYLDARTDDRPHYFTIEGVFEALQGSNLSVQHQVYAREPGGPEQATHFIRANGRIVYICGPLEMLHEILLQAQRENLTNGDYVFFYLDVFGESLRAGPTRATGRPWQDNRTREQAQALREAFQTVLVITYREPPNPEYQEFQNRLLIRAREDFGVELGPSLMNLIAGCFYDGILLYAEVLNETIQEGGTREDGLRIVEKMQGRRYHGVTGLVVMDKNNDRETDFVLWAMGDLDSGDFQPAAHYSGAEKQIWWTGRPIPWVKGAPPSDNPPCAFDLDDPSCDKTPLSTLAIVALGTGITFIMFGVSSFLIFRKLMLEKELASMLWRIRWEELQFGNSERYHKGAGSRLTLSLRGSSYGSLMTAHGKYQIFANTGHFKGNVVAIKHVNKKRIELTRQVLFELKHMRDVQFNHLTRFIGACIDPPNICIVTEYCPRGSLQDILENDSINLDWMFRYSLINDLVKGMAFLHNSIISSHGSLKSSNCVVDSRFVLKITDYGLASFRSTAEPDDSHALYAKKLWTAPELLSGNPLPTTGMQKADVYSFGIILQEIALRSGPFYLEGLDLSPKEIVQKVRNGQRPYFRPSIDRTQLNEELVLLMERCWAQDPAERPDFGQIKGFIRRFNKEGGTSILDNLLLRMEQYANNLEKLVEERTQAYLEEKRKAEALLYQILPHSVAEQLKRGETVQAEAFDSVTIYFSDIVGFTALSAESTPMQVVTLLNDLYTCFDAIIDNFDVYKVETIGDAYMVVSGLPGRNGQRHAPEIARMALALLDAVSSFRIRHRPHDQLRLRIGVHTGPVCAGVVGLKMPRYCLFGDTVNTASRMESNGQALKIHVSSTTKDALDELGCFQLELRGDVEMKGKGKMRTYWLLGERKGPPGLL
T1 sequence (P78324 whole entry, looked up, the tested form may be a part): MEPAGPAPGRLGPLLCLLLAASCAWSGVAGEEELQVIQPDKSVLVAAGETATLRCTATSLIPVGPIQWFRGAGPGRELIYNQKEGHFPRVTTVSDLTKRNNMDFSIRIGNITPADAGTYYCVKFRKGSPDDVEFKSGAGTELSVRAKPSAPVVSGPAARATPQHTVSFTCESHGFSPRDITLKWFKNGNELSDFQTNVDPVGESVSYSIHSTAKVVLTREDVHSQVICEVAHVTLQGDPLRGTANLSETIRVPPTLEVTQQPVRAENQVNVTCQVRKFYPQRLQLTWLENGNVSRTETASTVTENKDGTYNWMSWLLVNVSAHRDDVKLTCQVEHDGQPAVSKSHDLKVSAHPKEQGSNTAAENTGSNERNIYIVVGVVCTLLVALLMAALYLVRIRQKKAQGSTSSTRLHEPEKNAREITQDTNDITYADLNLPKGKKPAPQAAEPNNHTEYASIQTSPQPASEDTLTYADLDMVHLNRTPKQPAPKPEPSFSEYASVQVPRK
T1 sequence (Q08722 whole entry, looked up, the tested form may be a part): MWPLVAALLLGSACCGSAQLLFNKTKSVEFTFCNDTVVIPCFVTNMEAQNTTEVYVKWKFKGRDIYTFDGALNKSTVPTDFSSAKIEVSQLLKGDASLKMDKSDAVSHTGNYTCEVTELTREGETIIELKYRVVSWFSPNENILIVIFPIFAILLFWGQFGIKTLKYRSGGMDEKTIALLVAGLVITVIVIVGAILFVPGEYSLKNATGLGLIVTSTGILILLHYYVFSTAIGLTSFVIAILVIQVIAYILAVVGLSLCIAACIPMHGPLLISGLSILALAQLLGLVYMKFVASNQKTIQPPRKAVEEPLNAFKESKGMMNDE
Sequence of Parathyroid hormone/parathyroid hormone-related peptide receptor (Homo sapiens) (Q03431 whole entry, looked up): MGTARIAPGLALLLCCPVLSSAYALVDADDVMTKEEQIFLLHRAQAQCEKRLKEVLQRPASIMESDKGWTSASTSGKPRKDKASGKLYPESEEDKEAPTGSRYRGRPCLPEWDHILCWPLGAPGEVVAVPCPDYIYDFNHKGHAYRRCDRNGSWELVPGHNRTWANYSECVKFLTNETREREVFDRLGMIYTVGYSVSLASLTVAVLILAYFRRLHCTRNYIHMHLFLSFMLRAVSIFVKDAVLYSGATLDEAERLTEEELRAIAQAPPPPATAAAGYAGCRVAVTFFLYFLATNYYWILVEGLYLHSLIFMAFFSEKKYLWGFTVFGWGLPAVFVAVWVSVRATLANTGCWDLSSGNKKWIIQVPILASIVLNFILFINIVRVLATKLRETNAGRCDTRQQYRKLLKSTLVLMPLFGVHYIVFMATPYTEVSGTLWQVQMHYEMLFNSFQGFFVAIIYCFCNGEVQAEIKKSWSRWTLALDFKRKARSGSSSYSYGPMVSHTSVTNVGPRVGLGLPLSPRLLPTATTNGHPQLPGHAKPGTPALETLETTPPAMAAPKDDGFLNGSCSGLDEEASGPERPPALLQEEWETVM

CCC(C)N(C)C(=O)c1cc2ccccc2c(-c2ccccc2Cl)n1 (configuration not stated)
inactive: Potency [1] | Potency [2] | IC50 (viability decrease) [3] | Potency [4] | outcome [5] | Potency [6] | outcome [7] | outcome [8] | outcome [9] | Potency [10] | Potency [11]

CCOC(=O)N[C@@H]1CC[C@@H]2[C@@H](C1)C[C@H]1C(=O)O[C@H](C)[C@H]1[C@@H]2C=Cc1ccc(-c2cccc(F)c2)cn1
active: Potency [12] 18.7 µM | Potency [2] 14.8 µM
inactive: Potency [4] | Potency [10]

O=C(C1CC1)N1CC[C@@H](Cn2c(-c3ccc(-c4ccc5occc5c4)cc3)nc3cnccc32)C1
inactive: Potency [12] | Potency [1] | Potency [13] | Potency [10] | Potency [11]

CCOC(=O)C1=C[C@@]2(CC)CCCN3CCc4c(n1c1ccccc41)[C@H]32
inactive: Potency [1] | Potency [2] | IC50 (viability decrease) [3]

CC(C)c1onc(-c2c(Cl)cccc2Cl)c1COc1ccc(/C=C/c2cccc(C(=O)O)c2)c(Cl)c1
inactive: Potency [1] | Potency [4]
active: Potency [14] 18.7 µM

CCc1cncnc1N1CCN(Cc2nc3ccc(C(F)(F)F)cc3[nH]2)CC1
inactive: Potency [15] | outcome [7] | outcome [8] | outcome [9] | Potency [10]
active: Potency [12] 16.6 µM | Potency [2] 14.8 µM | Potency [11] 18.7 µM

CC(C)(C)OC(=O)CN(Cc1ccc(Cl)cc1)Cc1ccc([N+](=O)[O-])s1
active: Potency [1] 4.69 µM | Potency [14] 7.43 µM
inactive: Potency [2] | Potency [15] | Potency [10] | Potency [11]

Cc1cc2c(F)c(Oc3ncnn4cc(OC[C@@H](C)O)c(C)c34)ccc2[nH]1
active: Potency [12] 20.9 µM | Potency [15] 0.935 µM
inactive: Potency [2] | Potency [4]

Nc1nc2ccc(OC(F)(F)F)cc2s1
inactive: outcome [16] | Potency [1] | outcome [5] | Potency [6] | Potency [15] | outcome [8] | outcome [9] | outcome [17] | Potency [10] | Potency [11]

CNCc1ccc(-c2[nH]c3cc(F)cc4c3c2CCNC4=O)cc1
active: Potency [12] 16.6 µM | IC50 (viability decrease) [3] 20.9 µM
inactive: Potency [4] | Potency [13] | Potency [10] | Potency [11]

CC[C@H](Nc1ncnc2nc[nH]c12)c1nc2cccc(F)c2c(=O)n1-c1ccccc1
active: Potency [12] 2.96 µM | IC50 (viability decrease) [3] 20.9 µM
inactive: Potency [4] | outcome [18] inactive [at 9.29 µM] | activity change, negative = cytotoxicity [13] 3.11% [at 9.29 µM]

COc1cc2c(cc1OC)CN(CCc1ccc(NC(=O)c3cccc4c(=O)c5cccc(OC)c5[nH]c34)cc1)CC2
inactive: Potency [1] | Potency [2] | Potency [4] | Potency [13] | Potency [15] | Potency [10]
active: IC50 (viability decrease) [3] 10.5 µM

C[C@@H]1C[C@H]2[C@@H]3CCC4=CC(=O)C=C[C@]4(C)C3(F)[C@@H](O)C[C@]2(C)[C@@]1(O)C(=O)CO (some centres not stated)
active: IC50 (viability decrease) [3] 23.5 µM
inactive: Potency [1] | Potency [2]

CCCS(=O)(=O)Nc1ccc(F)c(C(=O)c2c[nH]c3ncc(-c4ccc(Cl)cc4)cc23)c1F
inactive: Potency [1] | Potency [15] | Potency [10]
active: Potency [12] 20.9 µM | Potency [11] 18.7 µM

CCCS(=O)(=O)Nc1ccc(F)c(C(=O)c2c[nH]c3ncc(Cl)cc23)c1F
inactive: Potency [15] | Potency [10]
active: Potency [12] 16.6 µM

O=C(OCC#CCSc1nnc(-c2ccc3ccccc3c2)o1)c1cc2ccccc2s1
inactive: Potency [1] | Potency [2]

Cc1ccc(-n2nc(C(C)(C)C)cc2NC(=O)Nc2ccc(OCCN3CCOCC3)c3ccccc23)cc1
inactive: Potency [18] | Potency [10]
active: Potency [12] 20.9 µM | IC50 (viability decrease) [3] 18.7 µM

CC(C=CC1=C(C)CCCC1(C)C)=CC=CC(C)=CC(=O)O
active: Potency [12] 20.9 µM and 3.72 µM | Potency [11] 7.43 µM
inactive: Potency [18] | Potency [13] | Potency [15] | Potency [10]

CN([C@@H](Cc1ccc(OS(=O)(=O)c2cccc3cnccc23)cc1)C(=O)N1CCN(c2ccccc2)CC1)S(=O)(=O)c1cccc2cnccc12
inactive: Potency [1] | Potency [2] | IC50 (viability decrease) [3] | Potency [4] | activity change, negative = cytotoxicity [18] -0.309% [at 5.11 µM] | activity change, negative = cytotoxicity [13] -4.44% [at 5.11 µM]

COc1ccc(CC2=NN3C([C@@H](CCc4ccccc4)[C@@H](C)O)=NC(C)C3C(=O)N2)cc1OC (some centres not stated)
inactive: Potency [12] | Potency [2] | Potency [4] | Potency [13] | Potency [10] | Potency [11]
active: IC50 (viability decrease) [3] 23.5 µM

Cc1ccc2c(c1)C(=O)[C@@]1(O)CCN(c3ccccc3)C1=N2
inactive: Potency [1] | Potency [2] | IC50 (viability decrease) [3]

Cc1cc(C=c2sc3nc4ccccc4n3c2=O)c(C)n1-c1ccccc1
inactive: Potency [1] | Potency [2] | IC50 (viability decrease) [3] | Potency [15] | Potency [10] | Potency [11]

Cc1oncc1C(=O)Nc1ccc(C(F)(F)F)cc1
inactive: outcome [16] | outcome [5] | Potency [6] | outcome [8] | outcome [9]
active: IC50 (viability decrease) [3] 11.8 µM

COc1ccc2nc(S(=O)Cc3ncc(C)c(OC)c3C)[nH]c2c1 (configuration not stated)
inactive: outcome [16] | Potency [1] | Potency [2] | Potency [13] | Potency [15] | Potency [10] | Potency [11]

COc1ccc(CCN2CCN(CCCc3ccccc3)CC2)cc1OC
active: Potency [2] 13.2 µM
inactive: Potency [12] | Potency [4] | Potency [15] | Potency [10] | Potency [11]

Cn1cnc2c(F)c(Nc3ccc(Br)cc3Cl)c(C(=O)NOCCO)cc21
active: Potency [12] 20.9 µM | Potency [1] 1.18 µM | Potency [11] 14.8 µM
inactive: Potency [13] | Potency [10]

OCCn1cc(-c2cnc3nnn(Cc4ccc5ncccc5c4)c3n2)cn1
inactive: Potency [12] | Potency [1] | Potency [13] | Potency [15] | Potency [10] | Potency [11]

O=C(c1cc(Cc2n[nH]c(=O)c3ccccc23)ccc1F)N1CCN(C(=O)C2CC2)CC1
inactive: Potency [13] | Potency [15]
active: Potency [12] 3.72 µM | Potency [2] 18.7 µM | Potency [10] 16.5 µM
